PKM2 activator = increases activity of human pyruvate kinase M2; Potency, µM (doses to about 57.5 µM), without a hit: at the highest dose activation, most hits filed as activators; 0.34% of 260,000 active; AID 1631; purified PKM2, Kinase-Glo ATP luminescence, activation; response scale: 0% is enzyme alone, no compound; note: potency is the fitted concentration of half-maximal effect; % is set by controls: 0 for no effect and ±100 for the full control effect; nearly all actives have a fitted effect of over 55% in size
Target sequence (P14618 whole entry, looked up): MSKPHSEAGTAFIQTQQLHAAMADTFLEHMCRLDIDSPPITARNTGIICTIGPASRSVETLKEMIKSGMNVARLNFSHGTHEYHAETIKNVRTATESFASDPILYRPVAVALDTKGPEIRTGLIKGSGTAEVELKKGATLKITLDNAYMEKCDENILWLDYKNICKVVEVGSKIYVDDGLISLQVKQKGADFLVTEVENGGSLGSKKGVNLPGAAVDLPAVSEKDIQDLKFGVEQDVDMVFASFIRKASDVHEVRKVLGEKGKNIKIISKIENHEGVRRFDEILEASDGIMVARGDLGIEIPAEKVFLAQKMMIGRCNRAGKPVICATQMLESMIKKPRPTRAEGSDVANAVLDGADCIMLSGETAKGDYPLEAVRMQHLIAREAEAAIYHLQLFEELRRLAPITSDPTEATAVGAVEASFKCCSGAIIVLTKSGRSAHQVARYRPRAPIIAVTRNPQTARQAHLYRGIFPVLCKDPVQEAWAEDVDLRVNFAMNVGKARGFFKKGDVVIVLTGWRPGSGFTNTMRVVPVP
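Purified hPK-M2 (>95%) run at intermediate activity with 0.1 mM ADP and 0.5 mM PEP in 50 mM imidazole pH 7.2, KCl, MgCl2; 1 h room temperature. ATP formed read by Kinase-Glo luminescence; normalized to uninhibited and no-enzyme controls.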
KAT2A inh = inhibitors of human GCN5L2 histone acetyltransferase; Potency, µM (top dose mostly 58.9 µM), for inactives: at the highest dose activity change, negative = inhibition, hits mostly inhibitors; 0.21% of 390,000 active; GCN5L2 HAT assay, ThioGlo1 CoA-SH fluorescence; note: potency is the fitted concentration of half-maximal effect; % is set by controls: 0 for no effect and ±100 for the full control effect
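Free CoA generated was detected with ThioGlo1 (50uM) fluorescence at Ex340nm/Em540nm, read immediately and after 20 min at room temperature. Enzyme, 20 nM in HEPES pH 7.5 buffer, saw compounds 15 min before adding 75uM H3(1-25) peptide and 70uM acetyl-CoA.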
Vif-APOBEC3G blk = inhibitors of Vif-APOBEC3G interaction | Q9HC16 | HeLa A3G-eYFP + Vif (tagged APOBEC3G with the HIV-1 protein that degrades it), YFP fluorescence, overnight | Potency, µM (doses to about 46.1 µM), for the others: at the highest dose activity, negative = active, hits mostly inhibitors | 0.076% of 410,000 active | AID 602310; note: potency is the fitted concentration of half-maximal effect; % is set by controls: 0 for no effect and ±100 for the full control effect; nearly all actives have a fitted effect of over 60% in size
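Read-out is eYFP fluorescence (Ex 488/Em 500-530) from Vif-expressing HeLa A3G-eYFP cells; more signal means A3G escaped Vif-mediated degradation. Cells plated overnight, compound pinned in, incubated overnight at 37 deg C.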
GoLoco inh red = RGS12 GoLoco-Gai1 interaction inhibition; Potency, µM (titrated, usually from 61.6 µM), without a hit: at the highest dose activity, negative = inhibition, usual class: inhibitors; Gai1:RGS12 GoLoco peptide FP, rhodamine, 10 min; P63096; 0.44% of 230,000 active; AID 880; active = well fitted inhibition curve with a large enough effect, not every such curve was filed as active; inactive = no such curve, though single readings can be large or run the other way; note: potency is the fitted concentration of half-maximal effect; % is set by controls: 0 for no effect and ±100 for the full control effect; nearly all actives have a fitted effect of over 30% in size
Vif-APOBEC3F blk = Vif-A3F binding inhibition; HeLa A3F-eYFP + Vif (tagged APOBEC3F with the HIV-1 protein that degrades it), YFP fluorescence increase; Potency, µM (top dose mostly 46.1 µM), for the others: at the top dose activity, negative = active; 0.2% of 390,000 active; note: potency is the fitted concentration of half-maximal effect; % of control where 0% means no effect; nearly all actives have a fitted effect of over 65% in size
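HeLa cells stably expressing Vif plus C-terminally eYFP-tagged A3F were seeded, incubated overnight at 37 deg C, dosed with compound, incubated overnight again at 37 deg C. Yellow fluorescence (Ex 488/Em 500-530) reported blocked Vif-mediated A3F-eYFP degradation.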
IL-2 act = IL-2 activation; IL-2 activation reporter assay, cell-based qHTS; stimulated with anti-CD3/CD4/CD28 beads; in transgenic mouse T cells; 0.065% of 360,000 active; activation, % (series mostly up to about 46 µM); in the data active = activation above about 50%; inconclusive = mostly about 30% to 49%; note: 0% is about no effect
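EGFP and DsRed fluorescence is measured by plate cytometry in unstimulated transgenic mouse T cells exposed to compound for 60 minutes, then stimulated 18 hours at 37 degrees C with anti-CD3/anti-CD4 beads plus anti-CD28.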
An asterisk follows results filed as active; ? = inconclusive; · = no result given; ! = a repeat was not active; [ ] = remark or other dose. Sampled rows, rich in hits. Any-hit rate of the full collection: about 0.77%. Unless noted, calls come from the whole dose curve; as a rule, active = well fitted curve in the direction sought with a large enough effect; inconclusive = small, poorly fitted or top-dose-only effect, or another doubt; inactive = no such curve, though single readings can be large; an effect the other way counts as inactive or inconclusive.

SMILES | PKM2 activator | KAT2A inh | Vif-APOBEC3G blk | GoLoco inh red | Vif-APOBEC3F blk | IL-2 act
Cc1ccc(CNCc2cccn2-c2nnc(N3CCCC3)s2)cc1 | · | -13.4% | -3.4% | · | 1.1% | ·
COc1ccc(CCC(=O)N2CCN(S(=O)(=O)c3cccs3)CC2)cc1 | · | -2.6% | -3.3% | · | -2.8% | 1.9
O=C1C(=Cc2cccn2-c2ccc(O)cc2)C(=O)c2ccccc21 | 1.4% | -7.8% | -6.7% | 20µM* | ? | 21.3
COc1cccc(OC)c1C(=O)NC(=O)Nc1c(F)cc(F)cc1F | -1.0% | 1.3% | -2.6% | 0.2% | -30.0% | 4.3
Cc1ccc(S(=O)(=O)c2c(N)n(Cc3ccco3)c3nc4ccccc4nc23)cc1 | ? | -26.7% | -9.5% | 57.7% | -3.9% | 1.3
COc1cc(/C=C2\SC(=S)N(CCC(=O)Nc3ccccn3)C2=O)cc(OC)c1OC | 11.1% | 0.4% | -21.4% | · | 25.1µM* | -0.7
c1cc(SC2CCCCC2)cc(-c2nc3cnccn3c2NC2CCCCC2)c1 | · | ? | ? | · | 25.1µM* | -0.6
O=c1c(/C=C(\O)c2ccccc2)nc2ccccc2n1-c1ccccc1 | -2.0% | -18.9% | -21.4% | 46.7% | ? | 88.8*
CCOc1ccccc1C(=O)Nc1nnc(COC)s1 | -21.7% | -3.5% | 1.4% | 50.1µM* | -0.1% | -0.6
COCCn1c(=O)[nH]c2cc(C(=O)Nc3cccc(F)c3)ccc2c1=O | 2.2% | 1.7% | -2.3% | 3.7% | 6.6% | 0.0
O=c1c(C(c2ccccc2)c2c(O)sc3ccccc3c2=O)c(O)sc2ccccc12 | 4.0% | 25.1µM* | -3.1% | 9.0% | -1.0% | 3.2
CN(C)c1ccc(C(=C2C=CC(=[N+](C)C)C=C2)c2ccccc2)cc1 | · | -21.5% | · | 14.1µM*! | · | ·
CCc1ccc(C2C(C#N)=C(N)SC(N)=C2C#N)s1 | -24.4% | ? | ? | 130.7% | 22.4µM* | 2.6
Cc1ccc(N2C(=O)C3CC(c4ccccc4)=C4C5C=CC(C6C(=O)N(c7ccc(C)cc7C)C(=O)C56)C4C3C2=O)c(C)c1 (centres undefined) | -0.5% | -1.2% | -0.6% | 31.6µM* | · | -1.3
O=C(C1=C[C@H](c2csc3ccccc23)C[C@H](OCCCCO)O1)N1CCOCC1 | -3.0% | -6.2% | -5.8% | 3.5% | -1.2% | -1.7
c1ccc(-c2nnc(Cn3c4ccccc4c4nc5ccccc5nc43)o2)cc1 | · | · | -4.3% | · | · | 0.3
OCc1nnn(-c2ccccc2)c1CO | -3.9% | -1.8% | 0.1% | 9.7% | -1.7% | 0.6
COc1ccc(N/C=C/c2nc(SC)nnc2C)cc1 | 18.6% | -0.1% | -17.7% | 17.1% | 22.4µM* | 0.6
CSC1=NSC2=NC(=O)/C(=C\c3coc4ccccc4c3=O)C(=N)N12 | 15.8% | -22.1% | ? | 28.6% | ? | 2.9
Cc1c(F)cccc1NS(=O)(=O)c1ccc2c(c1)c(=O)n(C)c(=O)n2C | 3.55µM* | -6.0% | -9.8% | -1.2% | -12.6% | 1.3
CCC(=O)NC1=C(NC(C)c2ccccc2)C(=O)c2ccccc2C1=O (centres undefined) | -4.5% | -3.2% | -1.5% | 15.0% | -3.3% | -2.7
Cc1cc(NC(=O)CSc2ccc(-c3ccc(F)cc3)nn2)no1 | 7.08µM* | -11.8% | 1.6% | 4.6% | 4.6% | 0.4
NC(=O)C1CCN(C(=O)CC(c2ccccc2)c2ccccc2)CC1 | 2.7%[11.5 µM] | 31.6µM* | -2.0% | · | -1.4% | 0.4
O=C1CSC(=Nc2ccccc2)N1Cc1ccccc1 | 2.5% | -9.8% | -3.2% | 6.9% | 3.3% | 8.5
O=c1cc(-c2ccccc2Cl)oc2c(NS(=O)(=O)c3cc(Cl)cc(Cl)c3O)ccc(O)c12 | -0.6% | 31.6µM* | -2.4% | -7.8% | 5.2% | 0.1
CN(C)c1ccc(/C=C/c2ccncc2)cc1 | 0.6% | -2.7% | ? | 38.6% | 28.2µM* | 1.1
CC(C)Cc1nc(N2CCN(C(=O)c3ccco3)CC2)c(C#N)c2c1CCC2 | 22.4µM* | -14.1% | -3.6% | 59.9% | -1.7% | 0.2
COc1ccc(OC)c(C2Nc3c(Cl)ccc(C(=O)O)c3C3C=CCC32)c1 (centres undefined) | 11.0% | -3.9% | -29.6% | -12.2% | -1.3% | -0.2
